Among the data in PubChem BioAssay are fold change and cell count values, retold here.

Activity calls are given as the source filed them.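 Rule for the calls: active = compounds whose cell count with miR-34 switched on is under 0.7 times the count with it off; inactive = the rest.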

The test is described as follows: sensitizers of A549 cells to miR-34 induction, primary screen, imaging, A549 dox-inducible miR-34, nuclei and caspase counts (AID 1347080). Note: test concentration not given here. To be noted: A549 miR-34 inducible, Hoechst nuclei count, 48 h.
Setting [1] is: stronger effect = lower value, cell number ratio, induced over uninduced.
Where [2] appears, read: measured here: relative caspase fold change +Dox/-Dox.
[3] abbreviates: measured here: total cells with miR-34 induction, stronger effect = lower value.
Setting [4] is: measured here: total cells without miR-34 induction.

Consider `O=C1OC2(c3ccc(O)cc3Oc3cc(Oc4ccc(O)cc4)ccc32)c2ccccc21` (stereo not drawn), for which the fold change is, setting by setting: under setting [1], 0.956 (inactive); under setting [2], 1.49. Also, the cell count by setting is: under setting [3], 6230; under setting [4], 6520.

`CS(=O)(=O)NC(=O)CCCCCCCCCC=C(Br)Br`: the fold change reads like this: under setting [1], 0.853 (inactive); under setting [2], 1.19. The cell count came to 4860 under setting [3] and 5700 under setting [4].

With `CCCCCOc1ccccc1C(O)CC#CCCCC(=O)OC` (stereo not drawn), the fold change runs as follows: under setting [1], 0.937 (inactive); under setting [2], 1.89. The cell count runs as follows: under setting [3], 5930; under setting [4], 6340.

With `CC(C)OC(=O)CCC/C=C\C[C@@H]1[C@@H](/C=C/C(F)(F)COc2ccccc2)[C@H](O)C[C@@H]1O`, the fold change by setting is: under setting [1], 1.05 (inactive); under setting [2], 0.899. For the same compound, the cell count is, setting by setting: under setting [3], 5900; under setting [4], 5630.

On to `O=C(O)CCC/C=C\C[C@H]1C(=O)C=C[C@@H]1/C=C/[C@@H](O)COc1ccccc1`, for which the fold change reads like this: under setting [1], 0.91 (inactive); under setting [2], 1.28. Besides, the cell count stood at 5700 under setting [3] and 6260 under setting [4].

Consider `O=P(O)(O)OC1[C@@H](O)[C@H](O)C(O)[C@H](O)[C@@H]1O` (stereo partly drawn), for which the fold change by setting is: under setting [1], 0.924 (inactive); under setting [2], 0.602. The cell count came to 5550 under setting [3] and 6010 under setting [4].

For the compound `O=C(O)CCC/C=C\C[C@@H]1[C@@H](/C=C/[C@@H](O)CCc2cccc(C(F)(F)F)c2)[C@H](O)C[C@@H]1O`, the fold change is 1.01 (inactive) under setting [1] and 1.2 under setting [2]. The cell count under setting [3] amounted to 5710 and the cell count under setting [4] is 5640.

As to `CCCCCCCCCCCCC/C=C/[C@H](O)[C@@H](CO)NC(=O)CCCCCCCCCCCCCCCCCCCCCCC`, the fold change runs as follows: under setting [1], 0.979 (inactive); under setting [2], 0.918. Moreover, the cell count under setting [3] amounted to 5890 and the cell count under setting [4] amounted to 6010.

On to `[O-]/[N+](=N/O[C@@H]1O[C@H](CO)[C@H](O)[C@H](O)[C@H]1O)N1CCCC1`, for which the fold change is 0.904 (inactive) under setting [1] and 0.427 under setting [2]. Further, the cell count reads like this: under setting [3], 6560; under setting [4], 7260.

Regarding `CC#CCC(C)C(=O)/C=C/[C@@H]1[C@H]2C/C(=C/CCCC(=O)O)C[C@H]2C[C@H]1O` (stereo partly drawn), the fold change under setting [1] is 0.968 (inactive) and the fold change under setting [2] is 3.57. The cell count by setting is: under setting [3], 5500; under setting [4], 5680.

In the case of `CCCCC1C(=O)CC[C@H]2[C@@H]1CC(=O)[C@@H]2C/C=C\CCCC(=O)O` (stereo partly drawn), the fold change runs as follows: under setting [1], 1.07 (inactive); under setting [2], 1.48. The cell count by setting is: under setting [3], 5940; under setting [4], 5580.

`COc1ccc(/C=C/C(=O)Nc2c(O)cccc2C(=O)O)cc1OC`: the fold change is 0.585 (active) under setting [1] and 0.687 under setting [2]. For the same compound, the cell count was determined as 3430 under setting [3] and 5870 under setting [4].

In the case of `CCCCC/C=C\C/C=C\CCCCCCCC(=O)OC[C@H](O)CO`, the fold change runs as follows: under setting [1], 0.698 (active); under setting [2], 0.477. Moreover, the cell count runs as follows: under setting [3], 4490; under setting [4], 6430.

For the compound `Clc1ccc(/C=C/c2cc(Cl)cc(Cl)c2)cc1`, the fold change under setting [1] is 1.02 (inactive) and the fold change under setting [2] stood at 0.743. In addition, the cell count was 5370 under setting [3] and 5270 under setting [4].

Take `CCCCC[C@H](O)/C=C/[C@@H]1[C@@H](C/C=C\CCCCCC(=O)O)[C@@H](O)C[C@H]1O`: the fold change runs as follows: under setting [1], 0.876 (inactive); under setting [2], 0.899. Moreover, the cell count under setting [3] was 5260 and the cell count under setting [4] was 6000.

As for `O=C(CCc1ccc(O)c(O)c1)N[C@@H](CC(=O)OCc1ccccc1)C(=O)OCc1ccccc1`, the fold change was 1.01 (inactive) under setting [1] and 0.94 under setting [2]. The cell count is, setting by setting: under setting [3], 6350; under setting [4], 6270.

Consider `CCCc1oc(CCC(=O)O)c(C(=O)O)c1C`, for which the fold change reads like this: under setting [1], 0.885 (inactive); under setting [2], 0.896. For the same compound, the cell count was determined as 5170 under setting [3] and 5840 under setting [4].

For the compound `COc1ccc2cc(C(C#N)OC(=O)CC3OC3c3ccccc3)ccc2c1` (stereo not drawn), the fold change under setting [1] was 0.909 (inactive) and the fold change under setting [2] was 0.7. The cell count worked out at 5490 under setting [3] and 6040 under setting [4].

For `CCCCCCCCCCCCCCCCCCCCCCCCCCCCCCO`, the fold change by setting is: under setting [1], 0.965 (inactive); under setting [2], 0.745. Further, the cell count under setting [3] turned out to be 6130 and the cell count under setting [4] came to 6350.

Consider `CCCCC/C=C\C/C=C\C/C=C\C/C=C\CCCC(=O)OCC`, for which the fold change was 0.807 (inactive) under setting [1] and 0.655 under setting [2]. Moreover, the cell count by setting is: under setting [3], 5170; under setting [4], 6410.

Regarding `CC/C=C\C/C=C\C/C=C\C/C=C\CCCCC(=O)OC`, the fold change under setting [1] was 0.976 (inactive) and the fold change under setting [2] was determined as 1.08. The cell count worked out at 5040 under setting [3] and 5160 under setting [4].

For the compound `COc1cc(/C=C/c2ccc(Cl)cc2)cc(OC)c1`, the fold change was 1.01 (inactive) under setting [1] and 0.802 under setting [2]. The cell count is 6120 under setting [3] and 6070 under setting [4].

Take `CC(=O)c1ncc([C@@H](O)[C@H](O)[C@H](O)CO)[nH]1`: the fold change was 0.931 (inactive) under setting [1] and 2.05 under setting [2]. Also, the cell count under setting [3] came to 5900 and the cell count under setting [4] was found to be 6330.

For `CCCCC[C@](C)(O)/C=C/[C@H]1[C@H](O)CC(=O)[C@@H]1CCCCCCC(=O)O`, the fold change is, setting by setting: under setting [1], 1 (inactive); under setting [2], 1.58. Also, the cell count under setting [3] came out at 5750 and the cell count under setting [4] was 5720.

Consider `CCCCC[C@H](O)/C=C/[C@H]1CCC(=O)[C@@H]1CCCCCCC(=O)O`, for which the fold change under setting [1] was 0.938 (inactive) and the fold change under setting [2] amounted to 1.33. The cell count under setting [3] was determined as 5360 and the cell count under setting [4] worked out at 5720.

For the compound `CCCCC/C=C\C/C=C\CCCCCCCC(=O)O[C@H](COC(=O)CCCCCCCCCCCCCCC)COP(=O)(O)OCCN`, the fold change reads like this: under setting [1], 0.789 (inactive); under setting [2], 0.779. For the same compound, the cell count under setting [3] is 4540 and the cell count under setting [4] worked out at 5760.

On to `CCCCCCCC/C=C\CCCCCCCC(=O)NCC`, for which the fold change was 1.03 (inactive) under setting [1] and 0.997 under setting [2]. Besides, the cell count by setting is: under setting [3], 6050; under setting [4], 5880.

Turning to `CCCCCCCCCCCCCCCC(=O)OC`, the fold change under setting [1] is 0.995 (inactive) and the fold change under setting [2] was determined as 0.98. Also, the cell count under setting [3] is 5710 and the cell count under setting [4] came to 5750.

With `CC(C)(C)OC(=O)Nc1cccc2[nH]ccc12`, the fold change was 0.913 (inactive) under setting [1] and 0.676 under setting [2]. Also, the cell count by setting is: under setting [3], 4970; under setting [4], 5440.

For the compound `CCCCCCC(=O)SC[C@H](COP(=O)([O-])OCC[N+](C)(C)C)SC(=O)CCCCCC`, the fold change runs as follows: under setting [1], 0.918 (inactive); under setting [2], 0.72. Besides, the cell count under setting [3] is 5570 and the cell count under setting [4] came to 6070.

Take `O=C(O)CCCCCC[C@H]1C(=O)NC(=O)N1CCC(O)C1CCCCC1` (stereo partly drawn): the fold change under setting [1] is 1.09 (inactive) and the fold change under setting [2] was determined as 1.38. Also, the cell count by setting is: under setting [3], 6150; under setting [4], 5640.

Turning to `O=C(O)CCCCCC[C@@H]1[C@@H](CC[C@@H](O)CCc2cccc(C(F)(F)F)c2)[C@H](O)C[C@@H]1O`, the fold change under setting [1] was 1.13 (inactive) and the fold change under setting [2] stood at 1.38. The cell count under setting [3] turned out to be 6150 and the cell count under setting [4] came out at 5440.
